The values below come from PubChem BioAssay (EPA / NIEHS).

SMILES strings stand for the structures. Several values for one entry are separate records, joined by “and”; a condition that tells them apart may be missing. Equal values may be shown once. More than one record can exist for a structure, and the calls need not agree. Activity calls are given as the source filed them. The calls were made as follows: active = hit-call score of the fitted dose curve at least 0.9, where 1 is the maximum; inactive = score below 0.9.

Read-out in the assay: Epidermal growth factor receptor (EGFR), EGFR (gene 1956)
The assay can be described thus: BSK_hDFCGF_EGFR: BioMAP Diversity Plus: hDFCGF Assay for Epidermal growth factor receptor (EGFR) Biomarker Activity (AID 2283057). The following applies: primary human foreskin fibroblasts; actives raise or lower the signal. Here is the method: BSK_hDFCGF is a cell-based, multiplexed-readout assay that uses foreskin fibroblast, a human skin primary cell, with measurements taken at 24 hours after chemical dosing in a 96-well plate.BSK_hDFCGF_EGFR is an assay component measured in the BSK_hDFCGF assay. It measures EGFR antibody related to regulation of gene expression using ELISA technology.Data from the assay component BSK_hDFCGF_EGFR was analyzed into 1 assay endpoint. This assay endpoint, BSK_hDFCGF_EGFR, was analyzed with bidirectional fitting relative to DMSO as the negative control and baseline of activity. Using a type of binding reporter, gain or loss-of-signal activity can be used to understand changes in the signaling as they relate to the gene EGFR. Furthermore, this assay endpoint can be referred to as a primary readout, because this assay has produced multiple assay endpoints where this one serves a signaling function. To generalize the intended target to other relatable targets, this assay endpoint is annotated to the kinase intended target family, where the subfamily is receptor tyrosine kinase.
The levels of cell surface (or secreted, indicated by the prefix "s") biomarker endpoints were measured by ELISA. Overt cytotoxicity to cells in confluent adherent cultures (all systems other than the BT system) was assessed by measuring total protein levels using sulforhodamine B (SRB) staining in parallel cultures at the time of biomarker measurements, indicated as SRB endpoints. For proliferation assays for adherent cell types, individual cell types are cultured at sub-confluence and relative cell numbers quantified by SRB staining at time points optimized for each system (48 h: 3C and CASM3C systems; 72 h: BT and HDF3CGF systems; 96 h: SAg system). SRB was performed by staining cells with 0.1% SRB after fixation with 10% TCA and reading wells at 560 nm.Viability and proliferation of PBMC (T cells) was quantified by Alamar Blue reduction for the SAg and BT systems. For PBMC viability (referred to as PBMC Cytotoxicity within the assay endpoint names), cells were plated (75,000/well in a 96-well plate) and then chemical samples added for 1 h before addition of activators, SEB and TSST-1 (20 ng/mL final concentration each). Cells were incubated for 90 h. Then, Alamar Blue (20 uL/well) (Invitrogen, Cat DAL1100) was added for 6 h, and the plates were read with a fluorescence microplate reader at 546/580 nm (excitation/emission). For PBMC proliferation, cells were plated and activated as above but incubated for only 16 h prior to addition of Alamar Blue. Plates were read after 6 h.
As for `O[Si](c1ccccc1)(c1ccccc1)c1ccccc1`, the outcome was inactive.
As to `FC(F)(F)C(F)(F)C(F)(F)C(F)(F)C(F)(F)C(F)(F)C(F)(F)I`, the result was inactive.
Regarding `CCN(CC)c1ccc2c(C)cc(=O)oc2c1`, the outcome was inactive.
As usually defined, the AC50 is the concentration giving half of the maximal activity seen. `FC(F)(F)C(F)(F)CNCC(F)(F)C(F)(F)F`: the outcome was inactive and the AC50 was 7.57 µM (active).
Regarding `CCc1ccc(C(c2ccc(CC)cc2)C(Cl)Cl)cc1`, the outcome was inactive.
As for `O=C(O)C(F)(F)C(F)(F)C(F)(F)C(F)(F)F`, the result was inactive.
As to `C#C[C@]1(O)CC[C@H]2[C@@H]3CCc4cc(OC)ccc4[C@H]3CC[C@@]21C`, the concentration at half-maximal activity (AC50) was 0.016 µM (active).
As for `OCCCC(F)(F)C(F)(F)C(F)(F)F`, the outcome was inactive.
Still for that read-out and setting: the same measure for `C=CC/C=C/C/C=C/C/C=C/C`: “inactive”.
Turning to `Cc1ccc(S(=O)(=O)OCC(F)(F)C(F)(F)C(F)(F)C(F)(F)C(F)(F)C(F)F)cc1`, the outcome was inactive.
Take `O=P(O)(O)OCCC(F)(F)C(F)(F)C(F)(F)C(F)(F)C(F)(F)C(F)(F)F`: the outcome was inactive.
On to `FC(F)(I)C(F)(F)C(F)(F)C(F)(F)I`, for which the outcome was inactive.
On the same count and under the same terms, the same measure for `CCCCCCC(C)OC(=O)CCCCC(=O)OC(C)CCCCCC` (stereo not given): “inactive”; for `CO[Si](OC)(c1ccccc1)c1ccccc1`: “inactive”.
Take `O=C(Cl)C(F)(F)C(F)(F)C(F)(F)C(F)(F)C(F)(F)C(F)(F)C(F)(F)C(F)(F)F`: the outcome was inactive; the AC50 was 6.36 µM (active) and 13.7 µM (active).
With `CC(=O)Nc1ccc(N=Nc2cc(C)ccc2O)cc1`, the result was inactive.
For the molecule `CS(C)(=O)=O`, the result was inactive.
With `OCC(F)(F)C(F)(F)C(F)(F)C(F)F`, the outcome was inactive.
The same measure, in the same setting: next, `O=S(=O)(OCC(F)F)C(F)(F)F`: “inactive”; `O=S(=O)(O)C(F)(F)C(F)(F)C(F)(F)C(F)(F)C(F)(F)C(F)(F)C(F)(F)F`: “inactive”; `C=C(C)C(=O)OCCC(F)(F)C(F)(F)C(F)(F)C(F)(F)C(F)(C(F)(F)F)C(F)(F)F`: “inactive”.
Regarding `FC(F)(F)C(F)(F)C(F)(F)C(F)(F)C(F)(F)CCI`, the result was inactive.
Consider `O=C(O)C(F)(F)C(F)(F)OC(F)(F)F`, for which the result was inactive.
As to `O=C(O)C(F)(F)C(F)(F)C(F)(F)C(F)(F)C(F)(F)C(F)(F)C(F)(F)C(F)(F)Cl`, the half-maximal activity concentration (AC50) is 7.33 µM (active) and 55.2 µM (active).
For the molecule `O=C(O)C(F)(F)C(F)(F)C(F)(F)F`, the result was inactive.
For the molecule `O=S(=O)(OCCOC(F)(F)F)C(F)(F)F`, the result was inactive.
Take `OCC(F)(F)C(F)(F)C(F)(F)F`: the result was inactive.
On to `O=C(O)C(F)(OC(F)(F)C(F)(OC(F)(F)C(F)(F)C(F)(F)F)C(F)(F)F)C(F)(F)F` (stereo not given), for which the outcome was inactive.
Regarding `O=C(O)C(F)(F)C(F)(F)C(F)F`, the outcome was inactive.
Consider `C=CC(=O)OCC(F)(F)C(F)(F)C(F)(F)C(F)(F)C(F)(F)C(F)(F)C(F)(F)F`, for which the result was inactive.
On to `FC(F)(F)C(F)(F)C(F)(F)N(C(F)(F)C(F)(F)C(F)(F)F)C(F)(F)C(F)(F)C(F)(F)F`, for which the result was inactive.
As to `FC(F)(Br)C(F)(F)C(F)(F)C(F)(F)C(F)(F)C(F)(F)Br`, the outcome was inactive.
For the molecule `O=C(O)C(F)(F)C(F)(F)F`, the result was inactive.
With `OCCCC(F)(F)C(F)(F)C(F)(F)C(F)(F)C(F)(F)C(F)(F)C(F)(F)F`, the outcome was inactive and the AC50 was 9.95 µM (active).
Regarding `CCCCCCCOC(=O)c1ccccc1C(=O)OCCCCCCC`, the outcome was inactive.
For the molecule `O=C(CC(=O)C(F)(F)C(F)(F)F)C(F)(F)F`, the result was inactive.
As to `FC(F)(F)C(F)(F)C(F)(F)C(F)(F)C(F)(F)C(F)(F)C(F)(F)C(F)(F)CCS`, the result was inactive.
